High-throughput results deposited in PubChem by The Scripps Research Institute Molecular Screening Center.
GPR151 activ = activators of human GPR151, primary screen, cell-based, PathHunter beta-arrestin, luminescence; G-protein coupled receptor 151 (Homo sapiens), Q8TDV0; PathHunter beta-arrestin GPR151 cells; activation, % at 11.2 µM; 1% of 650,000 active; in the data active = activation above about 4.9%
Target sequence (Q8TDV0 whole entry, looked up): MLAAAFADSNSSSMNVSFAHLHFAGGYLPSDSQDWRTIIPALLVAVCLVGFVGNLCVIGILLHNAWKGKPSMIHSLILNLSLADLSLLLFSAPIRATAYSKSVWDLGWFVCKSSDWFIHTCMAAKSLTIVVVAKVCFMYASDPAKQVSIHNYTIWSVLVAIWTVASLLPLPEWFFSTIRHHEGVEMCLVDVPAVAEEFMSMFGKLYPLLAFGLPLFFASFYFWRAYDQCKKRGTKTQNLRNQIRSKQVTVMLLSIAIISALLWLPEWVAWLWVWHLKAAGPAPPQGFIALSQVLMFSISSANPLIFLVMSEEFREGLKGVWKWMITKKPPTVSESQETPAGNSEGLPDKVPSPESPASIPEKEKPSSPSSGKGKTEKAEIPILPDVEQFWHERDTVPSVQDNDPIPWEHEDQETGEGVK
TEAD-YAP block = TEAD-YAP interaction inhibition, primary screen, TEAD-YAP interaction inhibitor project, luminescence, HEK-TIYL cells. TEAD-Gal4/YAP UAS-luciferase luminescence. inhibition, % at 9.12 µM. 1.4% of 640,000 active. AID 1259422, 2018; in the data active = inhibition above about 32%
MITF primary = MITF inhibitors, primary screen, biochemical, AlphaScreen, human. Microphthalmia-associated transcription factor (Homo sapiens), O75030. AlphaScreen MITF homodimerization, bead proximity signal. inhibition, % at 2.6 µM. 0.91% of 650,000 active. AID 1259374, 2018; in the data active = inhibition above about 50%
FBW7 act = FBW7 E3 ligase activators, primary screen, biochemical, AlphaScreen, human | F-box/WD repeat-containing protein 7 (Homo sapiens), Q969H0 | AID 1259310, 2017 | 0.13% of 650,000 active | AlphaScreen FBW7–phospho-cyclin E peptide binding, activator screen | normalized activity (activation), % at 26.1 µM; in the data active = normalized activity above about 1.9%;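 note: purified mutant Fbw7 with reduced substrate affinity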
Each line names hits and unclear results; the compound was inactive in the other large screens. Hits are enriched below; roughly 3.4% of the tested compounds scored in any of these assays.

Cc1cc(C)c(NS(=O)(=O)c2ccc3[nH]c(=O)oc3c2)c(C)c1	FBW7 act 6.3
CC(=O)Nc1cccc(-c2cnc3c(NCCc4cccnc4)nccn23)c1	TEAD-YAP block 65
COC(=O)CCc1c(C)c(C#N)c2nc3ccccc3n2c1N1CCCCC1	none
CNC(=O)c1ccccc1Nc1cc(Nc2ccc(N3CCOCC3)cn2)ncc1C(F)(F)F	TEAD-YAP block 86
Cc1cc(C(=O)N/N=C/c2ccc(O)c(O)c2O)c(C)o1	MITF primary 53
Cc1ccc(OCC(=O)c2cc(C)n(-c3ccccc3)c2C)c([N+](=O)[O-])n1	TEAD-YAP block 50
CCOC(=O)c1c(NC(=S)Nc2ccccc2)sc2c1CC(C)(C)OC2	none
O=C(NCc1ccc(C(=O)NCCc2ccccn2)cc1)Nc1ccc(-c2cn[nH]c2)cc1	FBW7 act 1.9
CC12CN3CC(C)(CN(C1)C3c1ccc(Cl)cc1)C2=O (configuration not stated)	none
Cn1cccc1CN1CCN(C(=O)c2ccc(-c3ccccc3)cc2)CC1	none
COc1ccc(/C=C/C(=O)c2ccc(S(=O)(=O)NCc3cccnc3)cc2)cc1	TEAD-YAP block 35.0
OC[C@@H]1CCCN1c1ccnc2c(-c3ccc(O)cc3)cnn12	TEAD-YAP block 95
O=c1oc2ccccc2cc1-c1cn(-c2ccccc2F)c(=S)[nH]1	TEAD-YAP block 68
COc1ccc(N2CCN(Cc3cc(OC)c(O)c([N+](=O)[O-])c3)CC2)cc1	MITF primary 72
COCCN1C(C)=CC(=C2C(=O)NC(=S)NC2=O)C=C1C(F)(F)F	TEAD-YAP block 45
Cc1nc2cc(NC(=O)c3ccc(S(=O)(=O)N(C)C4CCCCC4)cc3)ccc2s1	TEAD-YAP block 37.9
COc1ccccc1CNc1nc2ccccc2n1CCN1CCOCC1	none
NC(=O)Nc1ccc(C(=O)OCC(=O)NC2CCCCC2)cc1	TEAD-YAP block 34
O=c1[nH]c2ccc(Br)cc2[nH]c1=O	none
CCN(CC)c1ncnc(N)c1[N+](=O)[O-]	TEAD-YAP block 63.1
Cc1ccc(/C=C/c2ccncc2)cc1	TEAD-YAP block 51
CC(C)CN(C(=O)CCl)C1CCS(=O)(=O)C1 (configuration not stated)	TEAD-YAP block 66.3
O=C(NC1CC1)c1ccc(-c2nc(NCCN3CCOCC3)c3ncn(-c4ccsc4)c3n2)cc1	TEAD-YAP block 37
COc1cccc(NC2=C(Cl)C(=O)N(Cc3ccccc3)C2=O)c1	none
COc1cccc(-n2c(SCC(=O)Nc3ccccc3OC)nnc2-c2cccnc2)c1	none
Oc1ccc(CCNc2ccnc(Nc3ccc(N4CCOCC4)cc3)n2)cc1	TEAD-YAP block 44.5
Cc1ccc(NC(=O)CSc2ncn[nH]2)cc1	none
NC(=O)c1ccccc1Nc1cc(NC(=O)Cc2ccc(F)cc2)ncc1Cl	TEAD-YAP block 81
COc1ccc(Br)cc1/C=C/C(=O)c1ccco1	TEAD-YAP block 61
CCOC(=O)C1=C(C)NC(=S)NC1c1ccccc1OCC(=O)Nc1ccc(C)cc1 (configuration not stated)	TEAD-YAP block 36.2
COc1ccc(Cl)cc1NS(=O)(=O)c1ccc(C)cc1OC	TEAD-YAP block 51.6
CC(=O)NC(c1ccc(Cl)cc1Cl)c1cc([N+](=O)[O-])c2cccnc2c1O (configuration not stated)	MITF primary 58
COc1cc(C(=O)N2c3ccccc3-c3c(ssc3=S)C2(C)C)cc(OC)c1OC	TEAD-YAP block 61
CCOc1ccc(S(=O)(=O)N2c3ccc(C)cc3C(C)=CC2(C)C)cc1	TEAD-YAP block 64
Cc1ccc(NC(=O)Cn2cnc3c(cnn3-c3cccc(C)c3C)c2=O)cc1Cl	none
Cc1nnc(N/N=C/c2cc(Cl)ccc2O)[nH]c1=O	TEAD-YAP block 92, MITF primary 127
COc1ccc(CNC(=O)c2cnc3ccccn23)cc1	none
CC(C)n1cnc2c(Nc3ccc4c(c3)OCO4)nc(Nc3ccc(-n4ccnc4)cc3)nc21	TEAD-YAP block 39
Cc1cc(C(=O)NN)c2ccccc2n1	TEAD-YAP block 44
COc1cccc(-n2c(SCC(=O)N3CCC(C)CC3)nc3n[nH]c(C)c3c2=N)c1	none
CC(=O)c1cccc(NC(=O)Cc2noc3ccccc23)c1	none
CCN(CC)C(=O)c1ccc(S(=O)(=O)Cc2ccccc2F)c([N+](=O)[O-])c1	none
CCCCNC(=O)c1cc(=O)[nH]c2ccc(S(=O)(=O)N3CCC(C)CC3)cc12	none
O=C1CCCN1CCCNc1nc(N2CCCC2CO)nc2c1ncn2-c1ccccc1 (configuration not stated)	TEAD-YAP block 47
N#C/C(C(=O)NCc1ccccc1)=C(/O)CN1C(=O)NC(Cc2c[nH]c3ccccc23)C1=O (configuration not stated)	none
COc1cc(NC(=O)c2ccnc(N3CCN(c4ccccn4)CC3)c2)cc(OC)c1OC	none
CC(C)N(CCNc1nc(Nc2cccnc2)nc2c1ncn2-c1ccsc1)C(C)C	TEAD-YAP block 35
CN1CC[C@H](Oc2ccnc(C(=O)Nc3ccc4[nH]ncc4c3)c2)C1	none
Cc1cnc(NC(=O)c2ccc(Cn3ccnc3)cc2)s1	TEAD-YAP block 61
CCOC(=O)CSC1=C(C#N)C(c2ccc(C)o2)CC(=O)N1 (configuration not stated)	TEAD-YAP block 60
O=C1CC(c2ccccc2)Sc2nc3ccccc3n21 (configuration not stated)	none
CCOC(=O)C1CCN(C(=O)COc2ccc(C(C)(C)C)cc2)CC1	TEAD-YAP block 60
CCCNC(=O)C1CCN(C(=O)N2CC(C)Oc3ccccc32)CC1 (configuration not stated)	none
Cc1nc(SCc2ccc(Cl)c(Cl)c2)n[nH]1	none
O=C(CCN1C(=O)c2ccc([N+](=O)[O-])cc2C1=O)Nc1cc(Cl)ccc1O	none
COc1ccc(CNC(=O)Nc2cn(C)c(=O)c3ccccc23)cc1	none
COC(=O)CN(c1ccc(I)cc1)S(=O)(=O)c1ccccc1	none
Clc1ccc(Nc2nc3nonc3nc2Nc2ccc(Cl)cc2)cc1	TEAD-YAP block 92.2
O=C(Cn1c(=O)oc2cc(Cl)ccc21)NCCN1CCCc2ccccc21	none
COc1ccc(NC(=O)Oc2ccccc2)cc1	none
COC(=O)C(C)N1C(=O)S/C(=C/c2ccc(C)s2)C1=O (configuration not stated)	none
CCCCOC(=O)c1ccc(OC(=O)c2ccc(Br)o2)cc1	none
Cc1cc2nc(-c3ccc(N)cc3)oc2cc1C	TEAD-YAP block 83
NC(=O)c1nn2c(c1Br)NC(c1ccccc1)CC2C(F)(F)F (configuration not stated)	none
